Out of some 5,500 compounds screened, about 2,000 (36%) were called active. Another 18% or so got no clear call; they are omitted. Cut-off read from the data, not from the text of the source: active = normalized growth mostly below about 0.91 (no sharp cut-off); inconclusive = no clear call, values can overlap the other calls; inactive = mostly above about 0.92. The list shows a part of the results.
Experiment: chemical genetic growth profiling, strain panel (AID 1159580);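 note: tested at 20 µM; growth read once vehicle control cultures reached saturation at 30 °C; 1 = growth at the plate median or of vehicle wells; lower values mean less growth of the strain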
Conditions: growth OD
[1] = S. cerevisiae deletion strains, locus YHR030C, strain SLT2, active compounds read low
[2] = S. cerevisiae deletion strains, locus YJL095W, strain BCK1, active compounds read low

Measured: normalized growth

CC(c1cc2ccccc2s1)N(O)C(N)=O (centres undefined)
inactive: [1] 1.01 | S. cerevisiae deletion strains, locus YHR079C, strain IRE1, active compounds read low 0.964 | [2] 0.981 | S. cerevisiae deletion strains, locus YJR066W, strain TOR1, active compounds read low 0.941 | S. cerevisiae deletion strains, locus YLR113W, strain HOG1, active compounds read low 0.944 | S. cerevisiae deletion strains, locus YNL183C, strain NPR1, active compounds read low 0.892 | S. cerevisiae deletion strains, locus YOR231W, strain MKK1, active compounds read low 0.967 | S. cerevisiae deletion strains, locus YPL256C, strain CLN2, active compounds read low 0.976

COC(=O)C[C@H]1C(C)(C)[C@H](O)[C@@H]2CC3=C4CC(O)O[C@@H](c5ccoc5)[C@]4(C)CCC3[C@@]1(C)C2=O (some centres undefined)
inactive: S. cerevisiae deletion strains, locus YBR021W, strain FUR4, active compounds read low 1.01 | S. cerevisiae deletion strains, locus YBR229C, strain ROT2, active compounds read low 0.948 | S. cerevisiae deletion strains, locus YCL029C, strain bik1, active compounds read low 0.969 | S. cerevisiae deletion strains, locus YDL035C, strain GPR1, active compounds read low 0.974 | S. cerevisiae deletion strains, locus YDL074C, strain BRE1, active compounds read low 0.966 | S. cerevisiae deletion strains, locus YDL101C, strain DUN1, active compounds read low 0.99 | S. cerevisiae deletion strains, locus YDL185W, strain tfp1, active compounds read low 0.971 | S. cerevisiae deletion strains, locus YDL192W, strain arf1, active compounds read low 0.978 | S. cerevisiae deletion strains, locus YDR101C, strain arx1, active compounds read low 0.983 | S. cerevisiae deletion strains, locus YDR162C, strain NBP2, active compounds read low 0.984 | S. cerevisiae deletion strains, locus YDR318W, strain mcm21, active compounds read low 0.992 | S. cerevisiae deletion strains, locus YDR388W, active compounds read low 0.979 | S. cerevisiae deletion strains, locus YDR502C, strain sam2, active compounds read low 1.02 | S. cerevisiae deletion strains, locus YEL061C, strain CIN8, active compounds read low 0.974 | S. cerevisiae deletion strains, locus YER110C, active compounds read low 0.985 | S. cerevisiae deletion strains, locus YER155C, strain BEM2, active compounds read low 1 | S. cerevisiae deletion strains, locus YER167W, strain BCK2, active compounds read low 0.969 | S. cerevisiae deletion strains, locus YGL078C, strain dbp3, active compounds read low 1.03 | S. cerevisiae deletion strains, locus YGL086W, strain mad1, active compounds read low 1 | S. cerevisiae deletion strains, locus YGL248W, strain PDE1, active compounds read low 0.991 | S. cerevisiae deletion strains, locus YGR078C, strain PAC10, active compounds read low 1.02 | S. cerevisiae deletion strains, locus YGR135W, strain pre9, active compounds read low 1.07 | S. cerevisiae deletion strains, locus YGR229C, strain SMI1, active compounds read low 1.02 | S. cerevisiae deletion strains, locus YGR252W, strain gcn5, active compounds read low 1.03 | [1] 0.996 | S. cerevisiae deletion strains, locus YHR079C, strain IRE1 (second series), active compounds read low 0.993 | S. cerevisiae deletion strains, locus YHR094C, strain hxt1, active compounds read low 0.984 | S. cerevisiae deletion strains, locus YHR129C, strain ARP1, active compounds read low 0.99 | S. cerevisiae deletion strains, locus YHR200W, strain rpn10, active compounds read low 0.999 | S. cerevisiae deletion strains, locus YIL066C, strain RNR3, active compounds read low 0.948 | S. cerevisiae deletion strains, locus YIL073C, strain SPO22, active compounds read low 0.964 | S. cerevisiae deletion strains, locus YIL125W, strain kgd1, active compounds read low 0.986 | S. cerevisiae deletion strains, locus YIR030C, strain dcg1, active compounds read low 0.99 | [2] 0.993 | S. cerevisiae deletion strains, locus YJL134W, strain LCB3, active compounds read low 0.971 | S. cerevisiae deletion strains, locus YJL168C, strain set2, active compounds read low 0.991 | S. cerevisiae deletion strains, locus YJL187C, strain SWE1 (second series), active compounds read low 1 | S. cerevisiae deletion strains, locus YJR043C, strain POL32, active compounds read low 0.975 | S. cerevisiae deletion strains, locus YKL009W, strain mrt4, active compounds read low 0.953 | S. cerevisiae deletion strains, locus YKL068W, active compounds read low 0.985 | S. cerevisiae deletion strains, locus YKL085W, strain MDH1 (second series), active compounds read low 0.988 | S. cerevisiae deletion strains, locus YKL085W, strain MDH1, active compounds read low 0.988 | S. cerevisiae deletion strains, locus YKL190W, strain CNB1, active compounds read low 0.98 | S. cerevisiae deletion strains, locus YKR001C, strain vps1, active compounds read low 0.978 | S. cerevisiae deletion strains, locus YLR039C, strain RIC1, active compounds read low 0.964 | S. cerevisiae deletion strains, locus YLR058C, strain SHM2, active compounds read low 0.975 | S. cerevisiae deletion strains, locus YLR102C, strain apc9, active compounds read low 0.991 | S. cerevisiae deletion strains, locus YLR262C, strain YPT6, active compounds read low 0.99 | S. cerevisiae deletion strains, locus YLR268W, strain sec22, active compounds read low 0.953 | S. cerevisiae deletion strains, locus YLR330W, strain CHS5, active compounds read low 0.986 | S. cerevisiae deletion strains, locus YLR371W, strain rom2, active compounds read low 0.986 | S. cerevisiae deletion strains, locus YLR418C, strain cdc73, active compounds read low 0.975 | S. cerevisiae deletion strains, locus YML016C, strain PPZ1, active compounds read low 0.977 | S. cerevisiae deletion strains, locus YML032C, strain rad52, active compounds read low 0.976 | S. cerevisiae deletion strains, locus YML124C, strain tub3, active compounds read low 0.992 | S. cerevisiae deletion strains, locus YMR078C, strain ctf18, active compounds read low 0.989 | S. cerevisiae deletion strains, locus YMR223W, strain ubp8, active compounds read low 1 | S. cerevisiae deletion strains, locus YMR307W, strain GAS1, active compounds read low 0.951 | S. cerevisiae deletion strains, locus YNL067W, strain RPL9B, active compounds read low 1.03 | S. cerevisiae deletion strains, locus YNL153C, strain GIM3, active compounds read low 1.01 | S. cerevisiae deletion strains, locus YNL233W, strain BNI4, active compounds read low 1.03 | S. cerevisiae deletion strains, locus YNL250W, strain rad50, active compounds read low 0.998 | S. cerevisiae deletion strains, locus YNL271C, strain bni1, active compounds read low 0.989 | S. cerevisiae deletion strains, locus YNL298W, strain CLA4, active compounds read low 0.984 | S. cerevisiae deletion strains, locus YNL307C, strain MCK1, active compounds read low 0.994 | S. cerevisiae deletion strains, locus YNR052C, strain pop2, active compounds read low 1.04 | S. cerevisiae deletion strains, locus YOL012C, strain htz1 0.912 | S. cerevisiae deletion strains, locus YOL147C, strain pex11, active compounds read low 0.989 | S. cerevisiae deletion strains, locus YOR061W, strain CKA2, active compounds read low 0.944 | S. cerevisiae deletion strains, locus YOR069W, strain VPS5, active compounds read low 0.986 | S. cerevisiae deletion strains, locus YOR136W, strain idh2, active compounds read low 0.994 | S. cerevisiae deletion strains, locus YOR144C, strain elg1, active compounds read low 0.991 | S. cerevisiae deletion strains, locus YOR184W, strain ser1, active compounds read low 0.954 | S. cerevisiae deletion strains, locus YOR316C, strain cot1, active compounds read low 0.992 | S. cerevisiae deletion strains, locus YPL241C, strain CIN2, active compounds read low 0.988 | S. cerevisiae deletion strains, locus YPR119W, strain clb2, active compounds read low 1.01 | S. cerevisiae deletion strains, locus YPR141C, strain kar3, active compounds read low 0.989 | S. cerevisiae deletion strains, locus YPR163C, strain tif3, active compounds read low 0.987 | S. cerevisiae deletion strains, locus YPR167C, strain met16, active compounds read low 0.996 | S. cerevisiae deletion strains, strain wtn01, active compounds read low 0.98 | S. cerevisiae strains, strain wild type, active compounds read low 0.979
